Our source for the Potency and outcome values is PubChem BioAssay (Tox21).

One test concerns the target Aromatase (Homo sapiens) (UniProt P11511). The test can be described thus: qHTS assay to identify aromatase inhibitors (AID 743083; also: series mostly up to about 70 µM; nearly all actives have a fitted effect of over 55% in size). (qHTS replaces the single test concentration by a dilution series.)
Test [1] addresses Aryl hydrocarbon receptor (Homo sapiens) (UniProt P35869). The experiment in a line: qHTS assay to identify small molecule that activate the aryl hydrocarbon receptor (AhR) signaling pathway (AID 743085).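 Also: HG2L7.5c1 human HepG2 liver cells with stably integrated DRE-driven firefly reporter; series mostly up to about 70 µM; nearly all actives have a fitted effect of over 15% in size.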 A digest of the protocol: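 Cell line HG2L7.5c1 (human hepatoma, 20× DRE-luc). Plated, 5 h 37C, compound/DMSO added, 24 h 37C. CellTiter-Fluor 30 min 37C → fluorescence; then ONE-Glo 30 min RT → luminescence.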

Test [2] deals with Acetylcholinesterase (Homo sapiens) (UniProt P22303). The experiment in a line: Acetylcholinesterase (AChE) small molecule antagonists: fluorescence cell-based qHTS assay (AID 1347398; calls by dose curve; also: nearly all actives have a fitted effect of over 50% in size; also: potency is read from the fitted curve at half-maximal effect). The following applies: Potency: AChE activity; outcome: AChE activity. In outline:
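SH-SY5Y cells (2000/well), attached overnight, incubated with compound 30 min at 37 C. Acetylthiocholine plus Thiolite Green then added for 40 min at room temperature. Thiocholine fluorescence (Ex/Em 490/520 nm) reports cellular AChE activity.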

The target is the same in test [3]. The test can be described thus: Acetylcholinesterase (AChE) small molecule antagonists: enzyme-based qHTS assay with human liver microsomes (AID 1347399; calls by dose curve; also: nearly all actives have a fitted effect of over 60% in size). The note with it: Potency: qHTS inhibition; outcome: qHTS inhibition. In outline:
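Recombinant human AChE (50 mU/mL in the enzyme mix) and human liver microsomes (0.25 mg/mL final) were preincubated with compound and NADPH (0.25 mg/mL final) for 30 min at 37 C. Acetylthiocholine/DTNB was then added; thiocholine was read colorimetrically after 10 min at room temperature.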

Test [4] is described as follows: qHTS assay for small molecules that induce genotoxicity in human embryonic kidney cells expressing luciferase-tagged ATAD5 (AID 651632). Also: nearly all actives have a fitted effect of over 15% in size. In outline: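 ATAD5-luc HEK293T, 2,000 cells/well; cpd or DMSO pin-transferred; 16 hr, 37C/5% CO2; Amplite 30 min RT; luminescence.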
Test [5] can be described thus: qHTS assay for small molecule agonists of the p53 signaling pathway - cell viability (AID 651633; calls by dose curve; also: potency is read from the fitted curve at half-maximal effect; nearly all actives have a fitted effect of over 30% in size). In outline: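 p53RE-bla cells were treated with compound for 16 hours at 37 C. Cytotoxicity was then measured as CellTiter-Glo luminescence after 30 min at room temperature.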
Test [6] in a line: qHTS assay for small molecules that induce genotoxicity in human embryonic kidney cells expressing luciferase-tagged ATAD5 - cell viability (AID 651634; calls by dose curve; also: potency is read from the fitted curve at half-maximal effect; nearly all actives have a fitted effect of over 25% in size). A digest of the protocol:
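Fluorescence from CellTiter-Fluor, reporting protease activity within live cells, served as the viability read-out. HEK293T cells carrying luciferase-tagged ATAD5 had been treated with compound for 15.5 hr at 37C.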

Test [7] can be described thus: qHTS assay for small molecule disruptors of the mitochondrial membrane potential - cell viability (AID 720634; calls by dose curve;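 also: human HepG2 liver cancer cells; series mostly up to about 83 µM; nearly all actives have a fitted effect of over 20% in size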). A digest of the protocol: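 Cells: HepG2, 2,000/well, attached overnight. Compound 1 hr, 37 C/5% CO2. +m-MPI dye, +CellTiter-Glo 30 min RT. Readout: luminescence (ATP).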
Test [8] is described as follows: qHTS assay for small molecule disruptors of the mitochondrial membrane potential (AID 720635). Also: potency is read from the fitted curve at half-maximal effect. In outline: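 HepG2 cells exposed to compound 1 hr at 37C, then Mito-MPS dye 30 min. Ratio read of aggregate (540/590 nm) versus monomer (490/535 nm) fluorescence.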
Test [9] can be described thus: qHTS assay to test for compound auto fluorescence at 590 nm (red) in HepG2 cells (AID 720674). A digest of the protocol: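 Seeding: 2,000 HepG2 cells/well, MEM/10% FBS, overnight 37 C. Dosing: compound vs DMSO. Incubation: 1 hr, 37 C, 5% CO2. Read: fluorescence 540 ex/590 em, Rose Bengal sodium as red reference.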
The nature of test [10]: qHTS assay to test for compound auto fluorescence at 535 nm (green) in HepG2 cells (AID 720675).
Test [11] in a line: qHTS assay to test for compound auto fluorescence at 460 nm (blue) in HEK293 cells (AID 720678). In outline:
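Blue-channel (Ex/Em 405/460 nm) intensity measured in HEK293 cultures after overnight compound exposure at 37C; signal expressed relative to triamterene. Cells plated 2,000 per well in 10% dialyzed FBS medium and allowed 4-5 hr to attach.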

The nature of test [12]: qHTS assay to test for compound auto fluorescence at 590 nm (red) in HEK293 cells (AID 720679). In outline:
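Red-channel autofluorescence (Ex/Em 540/590 nm; Rose Bengal sodium reference) was measured after overnight 37C, 5% CO2 exposure of attached HEK293 cells, 2,000 per well in medium with 10% dialyzed FBS.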

The nature of test [13]: qHTS assay to test for compound auto fluorescence at 535 nm (green) in HEK293 cells (AID 720680).
Test [14] is described as follows: qHTS assay to test for compound auto fluorescence at 460 nm (blue) in HEK293 cell free culture (AID 720681). In outline:
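Compounds were added to cell-free DMEM with 10% FBS and fluorescence read directly. The blue channel used 405 nm excitation and 460 nm emission, with triamterene as the reference fluorophore.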

A short description of test [15]: qHTS assay to test for compound auto fluorescence at 535 nm (green) in HEK293 cell free culture (AID 720682). In outline:
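Fluorescein serves as the green reference fluorophore; each compound's intrinsic emission at 535 nm (excitation 485 nm) is reported as an equivalent amount of that dye, measured in serum-containing DMEM without cells.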

The nature of test [16]: qHTS assay to test for compound auto fluorescence at 590 nm (red) in HEK293 cell free culture (AID 720683). A digest of the protocol:
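Cell-free wells of DMEM with 10% FBS received compound, and intrinsic fluorescence was read at excitation/emission 540/590 nm. Values expressed as equivalence to Rose Bengal sodium.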

Test [17] is described as follows: qHTS assay to test for compound auto fluorescence at 590 nm (red) in HepG2 cell free culture (AID 720684). In outline: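 Compound was pinned into wells holding MEM with 10% FBS and no cells, and red fluorescence was read at Ex/Em 540/590 nm. Signal is expressed as auto fluorescence equivalency relative to Rose Bengal sodium.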
A short description of test [18]: qHTS assay to test for compound auto fluorescence at 460 nm (blue) in HepG2 cell free culture (AID 720685). A digest of the protocol: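 Compound (23 nL) or DMSO pinned into cell-free MEM with 10% FBS; blue fluorescence read at 405/460 nm excitation/emission, expressed as auto-fluorescence equivalency to triamterene.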
The nature of test [19]: qHTS assay to test for compound auto fluorescence at 535 nm (green) in HepG2 cell free culture (AID 720686).
Test [20] in a line: qHTS assay to test for compound auto fluorescence at 460 nm (blue) in HepG2 cells (AID 720687). In outline: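 HepG2 cells in MEM with 10% FBS, attached overnight at 37 C, were exposed to compound or DMSO for 1 hr at 37 C, 5% CO2. Blue fluorescence was read at 405/460 nm, with triamterene as reference fluorophore.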
Test [21] is described as follows: qHTS assay to identify small molecule antagonists of the glucocorticoid receptor (GR) signaling pathway - cell viability counter screen (AID 720693). Also: potency is read from the fitted curve at half-maximal effect; nearly all actives have a fitted effect of over 55% in size.
Test [22] can be described thus: qHTS assay for identifying genotoxic compounds that show differential cytotoxicity against isogenic chicken DT40 cell lines with known DNA damage response pathways - wild type cell line (AID 743012). Also: potency is read from the fitted curve at half-maximal effect; nearly all actives have a fitted effect of over 60% in size. A digest of the protocol: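 Wild type DT40, 300 cells/well, ~0.5 h settle at 37 C/5% CO2; compounds in DMSO added by pintool; 40 h at 37 C/5% CO2; CellTiter-Glo, 30 min RT; luminescence.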

Test [23] can be described thus: qHTS assay for identifying genotoxic compounds that show differential cytotoxicity against isogenic chicken DT40 cell lines with known DNA damage response pathways - Rev3 mutant cell line (AID 743014). Also: potency is read from the fitted curve at half-maximal effect; nearly all actives have a fitted effect of over 55% in size.
Test [24] can be described thus: qHTS assay for identifying genotoxic compounds that show differential cytotoxicity against isogenic chicken DT40 cell lines with known DNA damage response pathways - Rad54/Ku70 mutant cell line (AID 743015). Also: potency is read from the fitted curve at half-maximal effect; nearly all actives have a fitted effect of over 60% in size.
Test [25] in a line: qHTS assay to identify small molecule antagonists of the androgen receptor (AR) signaling pathway - cell viability counter screen (AID 743033; also: potency is read from the fitted curve at half-maximal effect; nearly all actives have a fitted effect of over 45% in size).
The target of test [26] is Androgen receptor (Homo sapiens) (UniProt P10275). The experiment in a line: qHTS assay to identify small molecule antagonists of the androgen receptor (AR) signaling pathway (AID 743035; active = well fitted inhibition curve with a large enough effect in the signal ratio in the repeat runs, not every such curve was filed as active; the % refers to the signal ratio; also: potency is read from the fitted curve at half-maximal effect). In outline: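 Fluorescence from a beta-lactamase FRET substrate (LiveBLAzer B/G, 2 h, room temperature) measured inhibition of R1881-stimulated signaling in GeneBLAzer AR-UAS-bla HEK293 cells exposed to compound for 16 h at 37C.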
Sequence of Androgen receptor (Homo sapiens) (P10275 whole entry, looked up): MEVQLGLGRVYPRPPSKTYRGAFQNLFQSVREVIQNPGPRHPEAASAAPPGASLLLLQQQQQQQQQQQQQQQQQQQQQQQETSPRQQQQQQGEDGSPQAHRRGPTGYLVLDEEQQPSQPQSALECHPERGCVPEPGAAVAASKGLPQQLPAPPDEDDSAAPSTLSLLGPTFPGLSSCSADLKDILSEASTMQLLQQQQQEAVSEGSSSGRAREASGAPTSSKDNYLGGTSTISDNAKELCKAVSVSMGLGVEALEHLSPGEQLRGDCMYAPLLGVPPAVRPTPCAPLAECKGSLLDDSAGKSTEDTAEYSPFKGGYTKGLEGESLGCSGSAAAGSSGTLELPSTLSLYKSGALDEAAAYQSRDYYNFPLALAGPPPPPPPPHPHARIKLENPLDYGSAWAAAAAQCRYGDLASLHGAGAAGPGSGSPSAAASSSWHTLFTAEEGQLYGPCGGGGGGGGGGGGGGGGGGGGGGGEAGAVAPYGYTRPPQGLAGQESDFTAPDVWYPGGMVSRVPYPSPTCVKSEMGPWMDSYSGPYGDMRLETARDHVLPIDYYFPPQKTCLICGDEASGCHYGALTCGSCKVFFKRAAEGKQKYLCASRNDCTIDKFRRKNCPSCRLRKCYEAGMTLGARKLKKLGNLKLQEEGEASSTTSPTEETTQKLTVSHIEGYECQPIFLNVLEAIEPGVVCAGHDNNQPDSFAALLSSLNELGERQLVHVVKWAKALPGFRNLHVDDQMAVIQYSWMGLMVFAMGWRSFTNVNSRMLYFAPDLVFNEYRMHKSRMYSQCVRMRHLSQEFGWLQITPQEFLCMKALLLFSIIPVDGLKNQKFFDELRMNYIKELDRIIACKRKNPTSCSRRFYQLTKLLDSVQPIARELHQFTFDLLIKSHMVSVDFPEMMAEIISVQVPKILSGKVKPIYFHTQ

The nature of test [27]: qHTS assay to identify small molecule antagonists of the thyroid receptor (TR) signaling pathway - cell viability counter screen (AID 743064). Also: nearly all actives have a fitted effect of over 50% in size. In outline:
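Fluorescence from CellTiter-Fluor, added after 23.5 h exposure at 37 °C, reported viability of GH3.TRE-Luc cells co-treated with compound and 1 nM T3. Measured in the same wells as the luciferase TR readout.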

Test [28] in a line: qHTS assay to identify small molecule antagonists of the thyroid receptor (TR) signaling pathway (AID 743065). Also: series mostly up to about 70 µM; nearly all actives have a fitted effect of over 55% in size. A digest of the protocol:
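GH3.TRE-Luc rat pituitary cells (two TREs driving luciferase) were dosed with compound, then stimulated with 1 nM T3 (final) for 23.5 h at 37 C. ONE-Glo luminescence was the read-out, with CellTiter-Fluor fluorescence as the cytotoxicity counter-screen.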

In test [29] the test system is thyroid hormone receptor (rat, GH3 cells). The test can be described thus: qHTS assay to identify small molecule agonists of the thyroid receptor (TR) signaling pathway (AID 743066; calls by dose curve).
Test [30] in a line: qHTS assay to identify small molecule antagonists of the estrogen receptor alpha (ER-alpha) signaling pathway - cell viability counter screen (AID 743074; calls by dose curve;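 also: HEK293 cells carrying ER-alpha-UAS-bla reporter stimulated with 17beta-estradiol; potency is read from the fitted curve at half-maximal effect; nearly all actives have a fitted effect of over 45% in size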).
Test [31] addresses Estrogen receptor (Homo sapiens) (UniProt P03372). The test can be described thus: qHTS assay to identify small molecule agonists of the estrogen receptor alpha (ER-alpha) signaling pathway (AID 743075; calls by dose curve;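 also: HEK293 GripTite cells with ER-alpha and UAS-driven beta-lactamase reporter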).
A short description of test [32]: qHTS assay to identify small molecule antagonists of the estrogen receptor alpha (ER-alpha) signaling pathway using the BG1 cell line - cell viability counter screen (AID 743081).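 Also: compound given together with 17beta-estradiol as the ER stimulus; series mostly up to about 70 µM; nearly all actives have a fitted effect of over 45% in size.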
Test [33] is described as follows: qHTS assay to identify aromatase inhibitors - cell viability counter screen (AID 743084).
Test [34] is described as follows: qHTS assay to identify small molecule that activate the aryl hydrocarbon receptor (AhR) signaling pathway - cell viability counter screen (AID 743086).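 Also: HepG2 liver cells carrying the AhR DRE luciferase reporter; series mostly up to about 70 µM; nearly all actives have a fitted effect of over 45% in size.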 In outline:
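HepG2-AhR-luc (HG2L7.5c1) cells, 4000/well, treated 24 h at 37 C with compound; viability measured as CellTiter-Fluor fluorescence after 30 min in the same wells as the luciferase read.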

Each structure is given as a SMILES string. Values without a mark were called inactive. Records with an inconclusive call do not appear. Activity calls are given as the source filed them. Unless noted, calls follow the shape of the dose curve; as a rule, active = well fitted curve in the direction sought with a large enough effect in the repeat runs; inconclusive = weak or mixed curves; inactive = no such curve, though single readings can be large; an effect the other way counts as inactive or inconclusive.

Sequence of Acetylcholinesterase (Homo sapiens) (P22303 whole entry, looked up): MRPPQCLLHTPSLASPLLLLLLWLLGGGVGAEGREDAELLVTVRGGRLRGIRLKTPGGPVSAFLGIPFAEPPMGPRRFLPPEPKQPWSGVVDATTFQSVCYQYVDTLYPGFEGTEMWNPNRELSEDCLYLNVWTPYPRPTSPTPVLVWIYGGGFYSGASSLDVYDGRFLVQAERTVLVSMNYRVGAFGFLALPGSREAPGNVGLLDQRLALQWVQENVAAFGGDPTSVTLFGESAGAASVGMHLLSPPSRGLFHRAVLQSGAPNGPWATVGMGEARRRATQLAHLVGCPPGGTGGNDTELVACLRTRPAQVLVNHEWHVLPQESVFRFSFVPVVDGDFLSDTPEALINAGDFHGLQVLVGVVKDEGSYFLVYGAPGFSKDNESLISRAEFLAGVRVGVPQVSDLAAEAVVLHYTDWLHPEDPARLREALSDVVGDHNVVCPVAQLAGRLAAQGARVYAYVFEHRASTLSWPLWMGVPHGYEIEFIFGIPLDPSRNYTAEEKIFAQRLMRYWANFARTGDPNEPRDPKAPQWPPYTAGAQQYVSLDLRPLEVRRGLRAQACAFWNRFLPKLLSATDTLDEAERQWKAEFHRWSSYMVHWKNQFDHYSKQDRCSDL
Sequence of Aromatase (Homo sapiens) (P11511 whole entry, looked up): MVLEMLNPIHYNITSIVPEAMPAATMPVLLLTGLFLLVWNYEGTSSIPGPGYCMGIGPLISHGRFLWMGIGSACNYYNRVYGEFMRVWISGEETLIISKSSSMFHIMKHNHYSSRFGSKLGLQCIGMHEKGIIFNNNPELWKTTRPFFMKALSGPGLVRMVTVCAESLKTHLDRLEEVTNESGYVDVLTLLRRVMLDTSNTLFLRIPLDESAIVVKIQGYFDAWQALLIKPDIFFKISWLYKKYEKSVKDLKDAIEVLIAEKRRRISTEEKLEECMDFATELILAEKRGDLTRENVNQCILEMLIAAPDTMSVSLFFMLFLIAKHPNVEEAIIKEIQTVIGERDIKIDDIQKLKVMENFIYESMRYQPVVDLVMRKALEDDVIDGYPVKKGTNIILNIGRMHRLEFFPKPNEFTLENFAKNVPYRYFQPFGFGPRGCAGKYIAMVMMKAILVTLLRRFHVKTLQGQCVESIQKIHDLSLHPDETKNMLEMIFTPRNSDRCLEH
Sequence of Aryl hydrocarbon receptor (Homo sapiens) (P35869 whole entry, looked up): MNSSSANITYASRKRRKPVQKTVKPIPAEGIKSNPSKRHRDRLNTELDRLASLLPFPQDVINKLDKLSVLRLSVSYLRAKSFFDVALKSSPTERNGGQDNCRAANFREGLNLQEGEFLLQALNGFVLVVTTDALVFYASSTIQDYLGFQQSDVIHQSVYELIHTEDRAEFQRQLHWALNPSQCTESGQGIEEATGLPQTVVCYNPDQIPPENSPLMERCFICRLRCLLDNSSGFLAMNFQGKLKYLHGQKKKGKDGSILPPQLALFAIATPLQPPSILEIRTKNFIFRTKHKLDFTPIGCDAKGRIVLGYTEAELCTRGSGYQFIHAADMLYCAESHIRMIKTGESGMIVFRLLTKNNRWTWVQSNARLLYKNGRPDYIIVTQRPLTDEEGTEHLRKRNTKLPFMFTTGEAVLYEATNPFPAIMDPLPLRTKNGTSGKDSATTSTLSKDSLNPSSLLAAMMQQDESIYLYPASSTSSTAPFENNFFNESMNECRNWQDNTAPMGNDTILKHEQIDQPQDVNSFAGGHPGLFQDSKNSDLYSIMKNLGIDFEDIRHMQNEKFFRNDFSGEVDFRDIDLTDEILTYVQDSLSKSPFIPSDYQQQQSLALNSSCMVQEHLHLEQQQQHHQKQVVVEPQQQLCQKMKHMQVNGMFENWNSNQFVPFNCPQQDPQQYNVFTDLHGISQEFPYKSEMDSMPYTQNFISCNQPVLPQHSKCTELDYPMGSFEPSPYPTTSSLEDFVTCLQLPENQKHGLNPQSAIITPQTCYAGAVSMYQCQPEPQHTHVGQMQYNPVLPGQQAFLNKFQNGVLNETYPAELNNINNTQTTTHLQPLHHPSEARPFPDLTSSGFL
Sequence of Estrogen receptor (Homo sapiens) (P03372 whole entry, looked up): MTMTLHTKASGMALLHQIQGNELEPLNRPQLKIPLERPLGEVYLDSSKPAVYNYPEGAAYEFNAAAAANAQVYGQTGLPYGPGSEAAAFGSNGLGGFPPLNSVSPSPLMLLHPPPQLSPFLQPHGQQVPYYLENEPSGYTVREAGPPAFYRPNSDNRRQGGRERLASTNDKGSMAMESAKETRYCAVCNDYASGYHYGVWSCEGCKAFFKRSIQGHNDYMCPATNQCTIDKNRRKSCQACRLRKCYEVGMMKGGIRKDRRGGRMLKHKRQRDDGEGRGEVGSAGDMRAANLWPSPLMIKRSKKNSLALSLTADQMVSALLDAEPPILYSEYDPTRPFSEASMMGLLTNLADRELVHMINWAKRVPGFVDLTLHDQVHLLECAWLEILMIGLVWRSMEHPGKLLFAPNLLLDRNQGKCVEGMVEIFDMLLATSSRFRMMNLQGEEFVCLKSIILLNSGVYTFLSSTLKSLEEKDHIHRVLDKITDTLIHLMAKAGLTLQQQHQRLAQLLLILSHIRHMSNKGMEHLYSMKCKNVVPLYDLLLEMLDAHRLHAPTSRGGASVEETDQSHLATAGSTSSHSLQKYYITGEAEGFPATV

Take `O=[N+]([O-])O[C@@H]1CO[C@H]2[C@@H]1OC[C@@H]2O`: in the test with Aromatase (Homo sapiens), the Potency result is “inactive”. The compound was classed as inactive in test [1].

`Cc1onc(-c2ccccc2)c1-c1ccc(S(N)(=O)=O)cc1`: the Potency result in test [2] and in test [3] was “inactive” each time.

As for `CC(=O)O[C@H]1C[C@H](O[C@H]2[C@@H](O)C[C@H](O[C@H]3[C@@H](O)C[C@H](OC4CC[C@@]5(C)C(CC[C@@H]6[C@@H]5CC[C@]5(C)[C@@H](C7=CC(=O)OC7)[C@@H](O)C[C@]65O)C4)O[C@@H]3C)O[C@@H]2C)O[C@H](C)[C@H]1O[C@@H]1O[C@H](CO)[C@@H](O)[C@H](O)[C@H]1O` (some centres not stated), the outcome in test [4], in test [7], in test [9], in test [10], in test [11] and in [12] was inactive. Further, the compound was called inactive in test [13], in test [14], in test [15], in test [16], in [17] and in test [18]. For the same compound, the compound was classed as inactive in test [19], in test [20], in test [29] and in [33]. Moreover, the Potency was 376 nM (active) in test [5]; 750 nM (active) in [6]; 944 nM (active) in test [8]; 2390 nM (active) in [21]; 2110 nM (active) in test [22]; 2660 nM (active) in test [23]. Moreover, the Potency in test [24] is 2660 nM (active); in test [25], 601 nM (active); in test [26], 4250 nM (active); in [30], 379 nM (active). Moreover, the Potency result (in [27]; in test [28]; in test [31]; in test [32]; in the test with Aromatase (Homo sapiens); in [34]) was “inactive” throughout.

Take `C=CC(=O)OCCN(CC)CC`: the Potency result in test [3] is “inactive”.

For `Cc1cc(O)ccc1O`, in test [2], the Potency was 71800 nM (active). The Potency result in test [3] was “inactive”.

Turning to `CCN(CC)CCCC(C)Nc1c2ccc(Cl)cc2nc2ccc(OC)cc12` (configuration not stated), the Potency result in test [3] is “inactive”.

As to `CCOc1ccc(Cc2nccc3cc(OCC)c(OCC)cc23)cc1OCC`, the Potency in [2] is 15500 nM (active). In addition, the Potency entry in [3] is “inactive”.
